Test results reported in the supplement of paper PMC6805474.
Unmarked numbers belong to inactive results.

What follows are compounds tested on Schistosoma mansoni schistosomula (NMRI) (assay: phenotypic severity score (0-4); higher = more antischistosomal effect, active = 2 or more). Details: 48 h; 10 µM.
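Further: visual microscopic scoring of shape, motility and density changes versus 0.5% DMSO solvent controls, one point per descriptor, degeneracy or death scored 4, mean of duplicate wells.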

| Compound | phenotypic severity score |
| --- | --- |
| c1ccc(C[C@@H]2CN(c3nccc(Oc4ccc(-n5ccnc5)cc4)n3)CCN2)cc1 | 0 |
| Cc1nc(-c2cccc(NCc3ccccc3)c2)[nH]c1C | 0 |
| c1cc(C2=NCCN2)cc(-c2cc(-c3ccc(C4=NCCN4)cc3)no2)c1 | 0 |
| NCCC(O)C(=O)N[C@@H]1C[C@H](N)[C@@H](OC2O[C@H](CN)[C@@H](O)[C@H](O)[C@H]2O)[C@H](O)C1OC1O[C@H](CO)[C@@H](O)[C@H](N)[C@H]1O (stereo not given in full) | 0 |
| Nc1ccc(C(=O)Nc2ccc(-c3nc4ccccc4o3)cc2)cc1 | 0 |
| Cc1ccc2nc(Cl)c(CNCc3cccs3)cc2c1 | 0 |
| Cc1nn(C)cc1C(C)Nc1nncc(-c2ccc(C(F)(F)F)cc2)n1 (stereo not given) | 0 |
| Clc1cccc(C(c2ccc(CN3CCNCC3)cc2)n2ccnc2)c1 (stereo not given) | 1 |
| Nc1ccc2ncnc(Nc3ccc(OCc4cccc(F)c4)c(Cl)c3)c2c1 | 4 (active) |
| COc1ccc(C2=NN(C3CCCCCC3)C(=O)[C@@H]3CC=CC[C@H]23)cc1OCCCCOc1ccc(-c2nn[nH]n2)cc1 | 0 |
| Clc1ccc(CN2CCN(C3=NCCN3)CC2)cc1Cl | 0 |
| Cc1nc(-c2ccccn2)nc(NCCc2ccc(S(C)(=O)=O)cc2)c1Cl | 4 (active) |
| COc1ccc(-c2nn(C(C)C)c3ncnc(N)c23)cc1OC | 0 |
| O=C(Nc1c(O)cccc1-c1nc2c(C(=O)O)cccc2o1)c1cc(-c2ccccc2)on1 | 0 |
| CC[P](CC)(CC)=[Au][S][C@H]1O[C@@H](COC(C)=O)[C@H](OC(C)=O)[C@@H](OC(C)=O)[C@@H]1OC(C)=O | 4 (active) |
